From PubChem BioAssay (NCI)
Compounds without any hit were thinned out: in the full panel of roughly 83,000, 20% have a hit.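 How to read the values: 0–100, growth inhibition (40 = 60% inhibited); 0, no net growth; -100 to 0, cell death (-40 = 40% of starting cells died; -100 = all dead).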 Activity calls are given as the source filed them. Rule for the calls: active = growth percent below 10; inactive = the rest.

What was measured:
Test in all cases: NCI-60 one-dose screen, 48 h (100 = growth as untreated, 0 = no growth, -100 = all killed)
Details in all cases: 10 µM unless noted
NCI-H23 lung = system: NCI-H23 lung
NCI-H226 lung = system: NCI-H226 lung
NCI-H322M lung = system: NCI-H322M lung
HOP-62 NSCLC = system: HOP-62 NSCLC
NCI-H460 lung = system: NCI-H460 lung
HOP-92 NSCLC = system: HOP-92 NSCLC
NCI-H522 lung = system: NCI-H522 lung
A549/ATCC NSCLC = system: A549/ATCC NSCLC
786-0 renal = system: 786-0 renal
COLO 205 colon = system: COLO 205 colon

Measured: growth

Cc1cc(C(C)(C)C)ccc1S
inactive: NCI-H23 lung 108% | NCI-H226 lung 96.3% | NCI-H322M lung 95.9% | HOP-62 NSCLC 96.2% | NCI-H460 lung 114% | HOP-92 NSCLC 86.3% | NCI-H522 lung 85.8% | A549/ATCC NSCLC 111% | 786-0 renal 99.9% | COLO 205 colon 116%

O=C(NS(=O)(=O)c1ccc2ccccc2c1)n1cc(-c2ccncc2)c(-c2ccc(Cl)c(O)c2)n1
inactive: NCI-H23 lung 61.5% | NCI-H226 lung 84.9% | NCI-H322M lung 116% | HOP-62 NSCLC 92.1% | NCI-H460 lung 89.7% | HOP-92 NSCLC 48.1% | NCI-H522 lung 61.5% | A549/ATCC NSCLC 78% | 786-0 renal 99.1% | COLO 205 colon 105%

O=S(=O)(c1ccc(OCCO)cc1)c1ccc(OCCO)cc1
inactive: NCI-H23 lung 106% | NCI-H226 lung 106% | NCI-H322M lung 91.8% | HOP-62 NSCLC 114% | NCI-H460 lung 104% | HOP-92 NSCLC 87.2% | NCI-H522 lung 82.7% | A549/ATCC NSCLC 101% | 786-0 renal 112% | COLO 205 colon 132%

CN(C[C@H]1Cc2c(cccc2N2CCN(Cc3ccccn3)CC2)CN1)[C@H]1CCCc2cccnc21
inactive: NCI-H23 lung 62.4% | NCI-H226 lung 56.9% | NCI-H322M lung 65.3% | HOP-62 NSCLC 39.1% | NCI-H460 lung 28.1% | HOP-92 NSCLC 73.2% | NCI-H522 lung 95.5% | A549/ATCC NSCLC 40.3% | 786-0 renal 68.5% | COLO 205 colon 69.6%

O=C1CS/C(=N\Nc2cc(=O)[nH]c3ccccc23)N1c1ccccc1
inactive: NCI-H23 lung 96.4% | NCI-H226 lung 95.6% | NCI-H322M lung 99.3% | HOP-62 NSCLC 86.6% | NCI-H460 lung 100% | HOP-92 NSCLC 65.1% | NCI-H522 lung 76.2% | A549/ATCC NSCLC 97.2% | COLO 205 colon 105%

COc1ccc(CCNC2=CC(=O)CCC2)cc1OC
inactive: NCI-H23 lung 92.5% | NCI-H226 lung 95% | NCI-H322M lung 110% | HOP-62 NSCLC 104% | NCI-H460 lung 111% | HOP-92 NSCLC 92.8% | NCI-H522 lung 102% | A549/ATCC NSCLC 105% | 786-0 renal 107% | COLO 205 colon 103%

COc1ccc(-c2nc3sccn3c2/C=C/C(=O)c2cc(F)cc(F)c2)cc1
inactive: NCI-H23 lung 76.3% | NCI-H226 lung 80.5% | NCI-H322M lung 123% | HOP-62 NSCLC 85.8% | NCI-H460 lung 88.4% | HOP-92 NSCLC 18.6% | NCI-H522 lung 48.6% | A549/ATCC NSCLC 89.3% | 786-0 renal 89.1% | COLO 205 colon 68.3%

Cc1ccc(S(=O)(=O)C2=C3C(=C(c4ccccc4)c4ccccc43)CN(S(=O)(=O)c3ccc(C)cc3)C2)cc1
active: HOP-92 NSCLC 3.21% | NCI-H522 lung -45.9% | 786-0 renal 5.02%
inactive: NCI-H23 lung 47.1% | NCI-H226 lung 79.1% | NCI-H322M lung 93.8% | HOP-62 NSCLC 88.6% | NCI-H460 lung 63.8% | A549/ATCC NSCLC 70.9% | COLO 205 colon 71.3%

OCc1ncc(-c2ccccc2)s1
inactive: NCI-H23 lung 93.1% | NCI-H226 lung 125% | NCI-H322M lung 173% | HOP-62 NSCLC 96.9% | NCI-H460 lung 102% | HOP-92 NSCLC 91.3% | NCI-H522 lung 97.5% | A549/ATCC NSCLC 110% | 786-0 renal 60% | COLO 205 colon 114%

CC(=O)Oc1cccc(S(=O)(=O)n2cc(C(=O)C(=O)Nc3ccncc3)c3ccccc32)c1
inactive: NCI-H23 lung 62.6% | NCI-H226 lung 73.6% | NCI-H322M lung 92.3% | HOP-62 NSCLC 87.2% | NCI-H460 lung 82.1% | HOP-92 NSCLC 70.5% | NCI-H522 lung 63.9% | A549/ATCC NSCLC 72.7% | 786-0 renal 91.2% | COLO 205 colon 100%

C=C[C@@H]1C[C@H](O)Cc2cc(F)ccc2N1
inactive: NCI-H23 lung 97.4% | NCI-H226 lung 87% | NCI-H322M lung 112% | HOP-62 NSCLC 88% | NCI-H460 lung 98% | HOP-92 NSCLC 56.2% | NCI-H522 lung 92.9% | A549/ATCC NSCLC 98% | 786-0 renal 100% | COLO 205 colon 107%

COc1ccc(C2C=C(c3ccc(OC)c(OC)c3)N=C3SC=C(C)N32)c(Br)c1 (stereo unspecified)
inactive: NCI-H23 lung 99.2% | NCI-H226 lung 99.2% | NCI-H322M lung 95.8% | HOP-62 NSCLC 108% | NCI-H460 lung 105% | HOP-92 NSCLC 156% | NCI-H522 lung 96.7% | A549/ATCC NSCLC 103% | 786-0 renal 111% | COLO 205 colon 108%

COc1ccc(S(=O)(=O)NCCCNc2nccc(-c3c(-c4cccc([N+](=O)[O-])c4)nc4sccn34)n2)cc1
inactive: NCI-H23 lung 47.3% | NCI-H226 lung 34.8% | NCI-H322M lung 67.6% | HOP-62 NSCLC 61% | NCI-H460 lung 44.4% | HOP-92 NSCLC 82.1% | NCI-H522 lung 32.4% | A549/ATCC NSCLC 52.2% | 786-0 renal 66.6% | COLO 205 colon 36.4%

CC(C)(C)n1cc(-c2ccnc(NCCCNS(=O)(=O)c3ccc(F)cc3)c2)c(-c2cccc(O)c2)n1
inactive: NCI-H23 lung 57.9% | NCI-H226 lung 51.2% | NCI-H322M lung 60.5% | HOP-62 NSCLC 74% | NCI-H460 lung 18.3% | HOP-92 NSCLC 60.3% | NCI-H522 lung 39.1% | A549/ATCC NSCLC 40% | 786-0 renal 22.6% | COLO 205 colon 13%

C=C1C(=O)O[C@H]2[C@H]1CC/C(Cn1cc(CNC(=O)Cc3cn(C(=O)c4ccc(Cl)cc4)c4ccc(OC)cc34)nn1)=C\CC[C@@]1(C)O[C@@H]21
active: HOP-92 NSCLC -65.8% | NCI-H522 lung -50.7% | 786-0 renal -82.7% | COLO 205 colon -74%
inactive: NCI-H23 lung 19.7% | NCI-H226 lung 70.9% | NCI-H322M lung 88.3% | HOP-62 NSCLC 78.6% | NCI-H460 lung 88.5% | A549/ATCC NSCLC 68.4%

CN(C)CCCN(c1nc(C(Cl)(Cl)Cl)ns1)c1nc(C(Cl)(Cl)Cl)ns1
inactive: NCI-H23 lung 58.9% | NCI-H226 lung 53.9% | NCI-H322M lung 65.5% | HOP-62 NSCLC 48.4% | NCI-H522 lung 39.4% | A549/ATCC NSCLC 37.5% | 786-0 renal 42.4% | COLO 205 colon 10.2%
active: NCI-H460 lung 8.42% | HOP-92 NSCLC -0.62%

Cc1nc2cncc(C#Cc3cncc(C(=O)Nc4ccc(CN5CCN(C)CC5)c(C(F)(F)F)c4)c3)c2nc1C
inactive: NCI-H460 lung 13.9% | NCI-H522 lung 10.2% | A549/ATCC NSCLC 31% | 786-0 renal 29.6%
active: NCI-H23 lung 7.45% | NCI-H226 lung -28.7% | NCI-H322M lung 8.94% | HOP-62 NSCLC -17.4% | HOP-92 NSCLC -40.5% | COLO 205 colon -12.3%

Cc1ccc2[nH]c(=O)c3c(c2c1)Oc1ncn2nc(-c4ccco4)nc2c1C3c1ccc(Cl)cc1 (stereo unspecified)
inactive: NCI-H23 lung 93.3% | NCI-H226 lung 92.4% | NCI-H322M lung 96.1% | HOP-62 NSCLC 92.1% | NCI-H460 lung 99.9% | HOP-92 NSCLC 78.5% | NCI-H522 lung 89.5% | A549/ATCC NSCLC 96.7% | COLO 205 colon 109%

COc1ccc(-c2cnnn2-c2nonc2-n2cccc2)cc1OC
inactive: NCI-H23 lung 67.8% | NCI-H226 lung 88.8% | NCI-H322M lung 96.8% | HOP-62 NSCLC 55.8% | NCI-H460 lung 40.7% | HOP-92 NSCLC 72% | NCI-H522 lung 27.4% | A549/ATCC NSCLC 47.2% | 786-0 renal 88.3% | COLO 205 colon 44.4%

CCCCCCCCC(C)OC(=O)c1nn(C(C)=O)c2ccccc12 (stereo unspecified)
inactive: NCI-H23 lung 89.3% | NCI-H226 lung 105% | NCI-H322M lung 102% | HOP-62 NSCLC 97.7% | NCI-H460 lung 110% | HOP-92 NSCLC 98.7% | NCI-H522 lung 90.1% | A549/ATCC NSCLC 94.1% | 786-0 renal 97.3% | COLO 205 colon 111%

COc1ccc2[nH]c(=O)c(/C=N/Nc3nc(-c4ccccc4)cs3)c(O)c2c1
inactive: NCI-H23 lung 89.7% | NCI-H226 lung 66.6% | NCI-H322M lung 18.2% | HOP-62 NSCLC 43% | NCI-H460 lung 46.6% | HOP-92 NSCLC 94.7% | NCI-H522 lung 80.1% | A549/ATCC NSCLC 57.3% | COLO 205 colon 106%

O=C(Nc1ccncc1)C(=O)c1cn(S(=O)(=O)c2ccc(Br)cc2)c2ccccc12
inactive: NCI-H23 lung 46.9% | NCI-H226 lung 77.8% | NCI-H322M lung 97.1% | HOP-62 NSCLC 44.7% | NCI-H460 lung 68.4% | HOP-92 NSCLC 48.6% | NCI-H522 lung 18.3% | A549/ATCC NSCLC 75.6% | 786-0 renal 54.9% | COLO 205 colon 103%

CC(C)(C)n1cc(-c2ccnc(NCCCNS(=O)(=O)c3ccc(C(F)(F)F)cc3)c2)c(-c2cccc(O)c2)n1
inactive: NCI-H23 lung 37.8% | NCI-H226 lung 42% | NCI-H322M lung 35.1% | HOP-62 NSCLC 54.8% | HOP-92 NSCLC 22.7% | A549/ATCC NSCLC 21.5%
active: NCI-H460 lung -48.5% | NCI-H522 lung -13.3% | 786-0 renal -17.3% | COLO 205 colon -59.1%

CC(=O)Oc1csc(N(C(C)=O)c2cc(C(=O)O)cc(C(=O)O)c2)n1
inactive: NCI-H23 lung 93.1% | NCI-H226 lung 101% | NCI-H322M lung 99.8% | HOP-62 NSCLC 99% | NCI-H460 lung 102% | HOP-92 NSCLC 47.3% | NCI-H522 lung 93.1% | A549/ATCC NSCLC 97.1% | COLO 205 colon 99.7%

Nc1ncnc2c1c(-c1ccc(Oc3ccccc3)cc1)nn2C[C@@H]1SSC[C@@H]1O
inactive: NCI-H23 lung 28.8% | NCI-H226 lung 46.7% | NCI-H322M lung 61.8% | HOP-62 NSCLC 48.8% | A549/ATCC NSCLC 22.1% | 786-0 renal 57.5% | COLO 205 colon 33.8%
active: NCI-H460 lung -30.5% | HOP-92 NSCLC -4.45% | NCI-H522 lung -22.1%
